# Compound activity deposited in PubChem BioAssay by several laboratories.
# A3A deaminase: APOBEC3A ssDNA deaminase inhibitors, primary screen, selectivity assay for APOBEC3G inhibitor project, biochemical, FAM/TAMRA oligo cleavage fluorescence; inhibition, % at 20 µM; 0.41% of 330,000 active; AID 493011, 2011; recombinant A3A, FAM/TAMRA ssDNA deamination fluorescence;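 active = at least 40% inhibition at 20 µM here, with at most 30% in a related deaminase screen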
# GRK2 aptamer HTS: compounds blocking aptamer binding on GRK2 – biochemical, human GRK2, bead flow cytometry, HTS, primary screen; FAM-aptamer displacement from GRK2; Beta-adrenergic receptor kinase 1 (Homo sapiens), P25098; 0.59% of 330,000 active; inhibition of aptamer binding, % at 10 µM;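 active = inhibition of aptamer binding above 40%, roughly 3 SD of noise, on plates passing a quality check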;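 note: median bead fluorescence of bound FAM aptamer so fluorescent compounds give negative values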
# Target sequence (P25098 whole entry, looked up): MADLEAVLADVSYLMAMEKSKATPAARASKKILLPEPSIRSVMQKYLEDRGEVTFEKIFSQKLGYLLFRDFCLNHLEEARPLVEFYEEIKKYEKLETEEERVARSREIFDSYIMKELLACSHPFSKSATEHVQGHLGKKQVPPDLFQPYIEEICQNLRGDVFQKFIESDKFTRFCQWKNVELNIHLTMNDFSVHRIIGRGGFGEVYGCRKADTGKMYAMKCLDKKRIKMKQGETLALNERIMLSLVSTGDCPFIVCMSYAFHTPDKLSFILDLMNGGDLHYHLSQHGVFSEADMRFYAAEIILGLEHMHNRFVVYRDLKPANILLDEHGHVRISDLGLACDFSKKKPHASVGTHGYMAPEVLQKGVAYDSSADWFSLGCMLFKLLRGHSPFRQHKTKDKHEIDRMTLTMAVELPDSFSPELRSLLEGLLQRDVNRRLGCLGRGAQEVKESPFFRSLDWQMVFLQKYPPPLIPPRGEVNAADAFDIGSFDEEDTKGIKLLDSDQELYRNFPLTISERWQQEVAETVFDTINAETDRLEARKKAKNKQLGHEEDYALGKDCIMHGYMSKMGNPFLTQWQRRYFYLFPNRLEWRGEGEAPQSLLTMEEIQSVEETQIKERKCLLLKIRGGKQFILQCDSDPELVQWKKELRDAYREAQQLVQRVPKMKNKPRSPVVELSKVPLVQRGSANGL
# VLA-4 inh: inhibition in human VLA-4 binding assay, primary screen, VLA-4 allosteric modulator project, MLPCN library, flow cytometry, VLA-4 expressing cells | Integrin alpha-4 (Homo sapiens), P13612 | ligand binding flow cytometry | inhibition, % (about 7 µM as worked out from the volumes in the protocol) | 0.2% of 330,000 active; in the data active = inhibition above about 50%
# APOBEC3G inh: APOBEC3G DNA deaminase inhibitors, primary screen, biochemical, fluorescence, single-stranded DNA substrate, uHTS. DNA dC->dU-editing enzyme APOBEC-3G (Homo sapiens), Q9HC16. recombinant A3G, ssDNA deamination FAM/TAMRA fluorescence. inhibition, % at 20 µM. 0.28% of 330,000 active;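 active = inhibition of at least 40% at 20 µM, with no more than 30% in the related APOBEC3A deaminase screen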
# APOBEC3G confirm: APOBEC3G deaminase inhibitor retest, confirmation, biochemical, fluorescence, single-stranded DNA substrate, single concentration | shares compounds with APOBEC3G inh | recombinant A3G ssDNA deaminase, UDG/FAM-TAMRA fluorescence | 72% of 890 active | inhibition, % at 20 µM;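 active = inhibition reaching a set limit in any replicate at 20 µM, the limit being 80% of the first screen's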
# UDG ctr A3G: E. coli UDG inhibitors, confirmation, counter-screen for APOBEC3G inhibitor project, biochemical, single concentration, fluorescence, FAM/TAMRA oligo. 710 tested, under 10 active. shares compounds with APOBEC3G inh. UDG counterscreen. inhibition, % at 20 µM. AID 504715, 2011;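 active = compounds giving 40% or more inhibition at 20 µM in any one of the three replicates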;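 note: inhibitors lower the FAM signal released by uracil excision and alkaline cleavage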
# Hits are given with their value; 0 = inactive; - = no result shown; ! = a repeat was not active. An excerpt weighted towards active compounds, which were near 1.4% of everything screened.
SMILES,A3A deaminase,GRK2 aptamer HTS,VLA-4 inh,APOBEC3G inh,APOBEC3G confirm,UDG ctr A3G
S=c1[nH]nc(-c2ccco2)n1/N=C/c1ccc(Cl)c(Cl)c1,0,0,0,44,0,0
NC(=O)CN1C(=O)C(=O)N(Cc2ccc(F)cc2)C1=O,0,0,0,0,-,-
CCC(=O)N1CCc2cc(S(=O)(=O)N3CCN(c4cc(Cl)ccc4C)CC3)ccc21,0,0,0,58,0,0
Cc1ccc(C(=O)Nc2sc(C)c(C)c2C(=O)c2ccccc2)cc1,0,0,0,40,29,0
Cc1ccc(-n2c(C)cc(/C=N/NC(=O)CC3(C)OCCO3)c2C)c(C)c1,0,0,0,0,-,-
Cc1cc(C)cc(Nc2nc3ccc(C)cc3n3cnnc23)c1,0,0,0,0,-,-
COCC(C)n1c(SCC(=O)Nc2nccs2)nc2ccccc2c1=O (stereo not drawn),0,0,0,0,-,-
COc1ccc(OC)c2c1C(=O)c1ccccc1C2=O,0,0,0,56,0,0
Cc1ccc(/C=C/C(=O)NC2CCCCCCC2)o1,0,0,0,50,38,0
O=S(=O)(c1ccccc1C(F)(F)F)N1CCN(CC(O)COc2ccccc2F)CC1 (stereo not drawn),-,0,0,-,-,-
CCOc1ccc(N2C(=O)CC(Sc3nc(CC(C)C)ccc3C#N)C2=O)cc1 (stereo not drawn),0,0,0,0,-,-
c1ccc(CCc2nn3c(Cc4ccccc4)nnc3s2)cc1,0,0,0,53,59,-
Cn1c(=O)[nH]c(=O)c2c1nc(SCC(N)=O)n2Cc1cccc(Br)c1,0,0,0,0,-,-
COc1ccc(NC(=O)CN2C(=O)/C(=C3\SC(=S)N(CCC(=O)O)C3=O)c3ccccc32)cc1,0,0,0,53,71,0
CCN(CC)CCCN(Cc1cc2cc3c(cc2[nH]c1=O)OCCO3)C(=O)Nc1ccccc1,0,0,0,0,-,-
S=c1[nH]nc(-c2ccco2)n1/N=C/c1ccccn1,0,0,0,59,83,0
Cc1c(Cl)cccc1NC(=O)CCN1CCN(CCO)CC1,0,0,0,0,-,-
CN1CCc2cccc3c2[C@H]1Cc1ccc(O)c(O)c1-3,0,0,0,51!,103,0
O=C(NCc1n[nH]c(=S)n1-c1ccc(F)cc1)c1ccco1,0,0,0,0,-,-
O=C(NCc1cccnc1)C(=O)NCC(c1ccco1)N1CCN(c2ccc(F)cc2)CC1 (stereo not drawn),0,0,0,42,0,0
Cc1ccc(NC(=O)C(C)N=C2NS(=O)(=O)c3ccccc32)cc1 (stereo not drawn),0,0,0,0,-,-
